Common to all, as to test: DAPPL (digital affinity profiling via proximity ligation, sequencing); 10 mM Tris-HCl pH 7.5, 50 mM NaCl, 1 mM DTT, 4% glycerol, room temperature, 30 min; GST-TFs on glutathione beads, 16-mer random dsDNA library, 0.1% formaldehyde crosslink after washing; high values mean tight binding
Holding throughout (conditions): protein: recombinant; tags: N-terminal GST; dsDNA, one strand shown

One assay concerns the target T1, FLI1 (Homo sapiens, UniProt Q01543 1-452).
T1 sequence: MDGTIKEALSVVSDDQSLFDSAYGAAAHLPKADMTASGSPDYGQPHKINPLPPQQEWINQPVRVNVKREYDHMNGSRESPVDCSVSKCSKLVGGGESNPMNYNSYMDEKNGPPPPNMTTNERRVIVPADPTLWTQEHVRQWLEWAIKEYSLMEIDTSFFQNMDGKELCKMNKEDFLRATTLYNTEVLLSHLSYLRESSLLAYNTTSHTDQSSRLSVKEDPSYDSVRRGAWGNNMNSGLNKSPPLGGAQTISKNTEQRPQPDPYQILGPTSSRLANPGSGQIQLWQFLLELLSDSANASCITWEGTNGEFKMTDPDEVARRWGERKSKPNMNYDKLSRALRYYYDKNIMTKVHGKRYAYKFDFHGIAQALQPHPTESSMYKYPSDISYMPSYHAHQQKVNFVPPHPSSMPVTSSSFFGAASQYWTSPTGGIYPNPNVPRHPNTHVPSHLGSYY
The gist of the method:
(§1)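 A tag-only sample was pooled with DNA-barcoded human transcription factors that had been expressed in yeast as GST fusions and captured on glutathione beads. The pools were incubated for 30 min at room temperature with 200 nmole of a random double-stranded 16-mer DNA library in Tris/NaCl/DTT/glycerol buffer, then washed, crosslinked with 0.1% formaldehyde, proximity-ligated (BsaI/T4 ligase, 1 h, 37 °C), PCR-amplified and sequenced on an Illumina NextSeq500. Binding signal is each hexamer's read frequency for a factor divided by its frequency for the tag-only sample.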

Another assay concerns the target T2, ELK1 (Homo sapiens, UniProt P19419 1-428).
T2 sequence: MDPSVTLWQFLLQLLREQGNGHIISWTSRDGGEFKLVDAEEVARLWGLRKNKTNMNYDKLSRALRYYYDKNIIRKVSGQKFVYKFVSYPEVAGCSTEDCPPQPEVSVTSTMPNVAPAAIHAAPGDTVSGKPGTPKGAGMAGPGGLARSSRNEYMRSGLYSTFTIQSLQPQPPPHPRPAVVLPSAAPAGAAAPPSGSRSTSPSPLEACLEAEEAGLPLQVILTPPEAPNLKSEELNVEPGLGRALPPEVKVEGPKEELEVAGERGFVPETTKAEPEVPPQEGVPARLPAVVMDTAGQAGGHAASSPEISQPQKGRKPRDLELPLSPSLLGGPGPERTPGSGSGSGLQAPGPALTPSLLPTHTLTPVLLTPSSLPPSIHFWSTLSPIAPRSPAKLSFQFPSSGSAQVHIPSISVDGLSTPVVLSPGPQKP
The method in brief: as §1

The next assay deals with T3, GABPA (Homo sapiens, UniProt Q06546 1-454).
T3 sequence: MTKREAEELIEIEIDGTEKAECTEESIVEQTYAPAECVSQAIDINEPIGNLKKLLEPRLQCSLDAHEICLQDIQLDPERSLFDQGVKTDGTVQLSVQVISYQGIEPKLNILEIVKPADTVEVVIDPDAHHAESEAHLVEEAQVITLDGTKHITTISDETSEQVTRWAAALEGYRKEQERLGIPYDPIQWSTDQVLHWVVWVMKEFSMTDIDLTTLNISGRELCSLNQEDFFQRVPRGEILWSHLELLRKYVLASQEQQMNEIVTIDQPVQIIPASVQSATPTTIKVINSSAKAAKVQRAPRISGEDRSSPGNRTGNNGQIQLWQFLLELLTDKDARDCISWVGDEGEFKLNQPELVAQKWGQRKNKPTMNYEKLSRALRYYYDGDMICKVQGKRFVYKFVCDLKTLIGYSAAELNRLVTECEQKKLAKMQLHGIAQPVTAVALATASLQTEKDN
The gist of the method:
as §1

The target of a further assay is T4, ERG (Homo sapiens, UniProt P11308 1-479).
T4 sequence: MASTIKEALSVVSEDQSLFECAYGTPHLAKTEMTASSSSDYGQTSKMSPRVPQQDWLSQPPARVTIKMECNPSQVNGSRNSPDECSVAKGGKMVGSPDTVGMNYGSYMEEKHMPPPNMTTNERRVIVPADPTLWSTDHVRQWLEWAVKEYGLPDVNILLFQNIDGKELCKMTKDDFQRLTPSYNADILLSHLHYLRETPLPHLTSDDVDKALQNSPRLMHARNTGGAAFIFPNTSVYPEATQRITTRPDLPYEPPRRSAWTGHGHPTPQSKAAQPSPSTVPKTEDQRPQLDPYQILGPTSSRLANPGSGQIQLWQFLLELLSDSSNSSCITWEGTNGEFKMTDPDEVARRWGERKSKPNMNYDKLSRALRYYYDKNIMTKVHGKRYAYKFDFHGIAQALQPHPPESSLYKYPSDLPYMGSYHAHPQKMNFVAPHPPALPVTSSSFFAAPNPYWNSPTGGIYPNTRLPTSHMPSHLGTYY
The method in brief: as §1

For a further assay, the target named is ELF1 (Homo sapiens, UniProt P32519 1-619). The method in brief: as §1
Sequence of ELF1 (P32519 whole entry): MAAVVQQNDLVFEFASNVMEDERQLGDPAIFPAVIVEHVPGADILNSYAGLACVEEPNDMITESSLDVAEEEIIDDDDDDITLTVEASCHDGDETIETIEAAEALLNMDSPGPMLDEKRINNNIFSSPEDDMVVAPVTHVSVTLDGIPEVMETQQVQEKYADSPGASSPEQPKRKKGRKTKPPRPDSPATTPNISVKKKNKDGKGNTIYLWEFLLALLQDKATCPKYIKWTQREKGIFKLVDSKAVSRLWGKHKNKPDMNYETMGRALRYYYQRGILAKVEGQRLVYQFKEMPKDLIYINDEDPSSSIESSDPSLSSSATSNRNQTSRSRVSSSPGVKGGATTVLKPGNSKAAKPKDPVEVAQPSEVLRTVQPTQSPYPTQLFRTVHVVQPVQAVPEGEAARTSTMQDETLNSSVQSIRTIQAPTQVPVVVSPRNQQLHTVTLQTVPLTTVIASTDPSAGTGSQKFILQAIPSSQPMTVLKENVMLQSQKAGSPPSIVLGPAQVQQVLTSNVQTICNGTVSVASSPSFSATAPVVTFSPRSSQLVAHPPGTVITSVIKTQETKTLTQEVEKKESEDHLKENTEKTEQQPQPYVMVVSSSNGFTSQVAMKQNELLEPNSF
In another assay the target is T5, EHF (Homo sapiens, UniProt Q9NZC4 1-300).
T5 sequence: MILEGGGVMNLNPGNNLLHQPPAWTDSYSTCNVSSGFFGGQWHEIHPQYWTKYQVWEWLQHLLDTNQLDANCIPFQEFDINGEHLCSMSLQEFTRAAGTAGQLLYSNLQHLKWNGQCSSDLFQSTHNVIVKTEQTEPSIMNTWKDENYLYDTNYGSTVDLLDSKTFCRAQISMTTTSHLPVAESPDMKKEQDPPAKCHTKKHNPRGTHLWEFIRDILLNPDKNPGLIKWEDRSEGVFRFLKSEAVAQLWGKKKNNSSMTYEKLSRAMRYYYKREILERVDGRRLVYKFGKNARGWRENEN
The method in brief:
as §1

A further assay addresses SPI1 (Homo sapiens, UniProt P17947 1-270). The method in brief: as §1
A further assay concerns the target SPIB (Homo sapiens, UniProt Q01892 1-262). The gist of the method:
as §1

For a further assay, the target named is T6, ELK3 (Homo sapiens, UniProt P41970 1-407).
T6 sequence: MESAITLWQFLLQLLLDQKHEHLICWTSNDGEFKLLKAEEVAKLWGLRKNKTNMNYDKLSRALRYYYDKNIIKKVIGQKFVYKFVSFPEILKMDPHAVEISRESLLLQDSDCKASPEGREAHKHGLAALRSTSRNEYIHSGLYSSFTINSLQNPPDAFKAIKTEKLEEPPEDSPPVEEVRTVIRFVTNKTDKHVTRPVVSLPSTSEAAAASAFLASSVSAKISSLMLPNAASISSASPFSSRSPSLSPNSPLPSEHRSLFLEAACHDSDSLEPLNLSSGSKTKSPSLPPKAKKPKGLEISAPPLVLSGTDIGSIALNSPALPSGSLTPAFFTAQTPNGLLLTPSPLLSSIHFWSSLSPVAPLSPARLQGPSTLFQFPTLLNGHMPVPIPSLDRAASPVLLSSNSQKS
The gist of the method: as §1

Sequence of SPIB (Q01892 whole entry): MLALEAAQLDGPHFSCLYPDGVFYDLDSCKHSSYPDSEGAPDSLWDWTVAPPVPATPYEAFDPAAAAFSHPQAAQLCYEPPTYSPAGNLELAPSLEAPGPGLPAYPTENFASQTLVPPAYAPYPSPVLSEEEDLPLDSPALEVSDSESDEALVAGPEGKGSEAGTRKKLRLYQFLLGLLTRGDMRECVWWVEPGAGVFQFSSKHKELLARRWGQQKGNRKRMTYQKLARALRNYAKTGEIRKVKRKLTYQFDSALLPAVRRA

Turning to TCTTAC, the binding signal in the assay with FLI1 was 1.29 fold enrichment (6-mer frequency, TF over GST control); in the assay with ELK1 it was 1.36 fold enrichment (6-mer frequency, TF over GST control); with GABPA, 1.33 fold enrichment (6-mer frequency, TF over GST control); in the assay with ERG, 1.23 fold enrichment (6-mer frequency, TF over GST control); with ELF1 it was 1.32 fold enrichment (6-mer frequency, TF over GST control); with EHF, 1.2 fold enrichment (6-mer frequency, TF over GST control). Further, the binding signal was 1.26 fold enrichment (6-mer frequency, TF over GST control) with SPI1; 1.26 fold enrichment (6-mer frequency, TF over GST control) with SPIB; 1.3 fold enrichment (6-mer frequency, TF over GST control) in the assay with ELK3.

Take CTTCAG: the binding signal was 1.34 fold enrichment (6-mer frequency, TF over GST control) with FLI1; 1.25 fold enrichment (6-mer frequency, TF over GST control) with ELK1; 1.3 fold enrichment (6-mer frequency, TF over GST control) in the assay with GABPA; 1.32 fold enrichment (6-mer frequency, TF over GST control) with ERG; 1.36 fold enrichment (6-mer frequency, TF over GST control) with ELF1; 1.34 fold enrichment (6-mer frequency, TF over GST control) in the assay with EHF. Besides, the binding signal with SPI1 was 1.29 fold enrichment (6-mer frequency, TF over GST control); in the assay with SPIB it was 1.28 fold enrichment (6-mer frequency, TF over GST control); with ELK3, 1.34 fold enrichment (6-mer frequency, TF over GST control).

With GCTATT, the binding signal with FLI1 is 1.33 fold enrichment (6-mer frequency, TF over GST control); with ELK1 it was 1.34 fold enrichment (6-mer frequency, TF over GST control); with GABPA, 1.36 fold enrichment (6-mer frequency, TF over GST control); with ERG, 1.3 fold enrichment (6-mer frequency, TF over GST control); in the assay with ELF1, 1.26 fold enrichment (6-mer frequency, TF over GST control); in the assay with EHF it was 1.39 fold enrichment (6-mer frequency, TF over GST control). The binding signal was 1.3 fold enrichment (6-mer frequency, TF over GST control) with SPI1; 1.28 fold enrichment (6-mer frequency, TF over GST control) with SPIB; 1.39 fold enrichment (6-mer frequency, TF over GST control) in the assay with ELK3.

Turning to TGATGG, the binding signal was 1.24 fold enrichment (6-mer frequency, TF over GST control) with FLI1; 1.27 fold enrichment (6-mer frequency, TF over GST control) with ELK1; 1.29 fold enrichment (6-mer frequency, TF over GST control) with GABPA; 1.24 fold enrichment (6-mer frequency, TF over GST control) in the assay with ERG; 1.24 fold enrichment (6-mer frequency, TF over GST control) in the assay with ELF1; 1.31 fold enrichment (6-mer frequency, TF over GST control) with EHF. Besides, the binding signal with SPI1 is 1.28 fold enrichment (6-mer frequency, TF over GST control); with SPIB it was 1.39 fold enrichment (6-mer frequency, TF over GST control); with ELK3 it was 1.16 fold enrichment (6-mer frequency, TF over GST control).

In the case of AAGTTC, the binding signal was 1.36 fold enrichment (6-mer frequency, TF over GST control) with FLI1; 1.36 fold enrichment (6-mer frequency, TF over GST control) with ELK1; 1.47 fold enrichment (6-mer frequency, TF over GST control) in the assay with GABPA; 1.36 fold enrichment (6-mer frequency, TF over GST control) with ERG; 1.34 fold enrichment (6-mer frequency, TF over GST control) with ELF1; 1.35 fold enrichment (6-mer frequency, TF over GST control) in the assay with EHF. Also, the binding signal with SPI1 was 1.54 fold enrichment (6-mer frequency, TF over GST control); in the assay with SPIB, 1.51 fold enrichment (6-mer frequency, TF over GST control); with ELK3, 1.36 fold enrichment (6-mer frequency, TF over GST control).

With GACTCC, the binding signal with FLI1 was 1.35 fold enrichment (6-mer frequency, TF over GST control); with ELK1, 1.23 fold enrichment (6-mer frequency, TF over GST control); with GABPA, 1.29 fold enrichment (6-mer frequency, TF over GST control); with ERG, 1.3 fold enrichment (6-mer frequency, TF over GST control); with ELF1, 1.35 fold enrichment (6-mer frequency, TF over GST control); with EHF, 1.37 fold enrichment (6-mer frequency, TF over GST control). Moreover, the binding signal was 1.35 fold enrichment (6-mer frequency, TF over GST control) with SPI1; 1.38 fold enrichment (6-mer frequency, TF over GST control) with SPIB; 1.25 fold enrichment (6-mer frequency, TF over GST control) with ELK3.

In the case of GCTAGC, the binding signal is 1.17 fold enrichment (6-mer frequency, TF over GST control) with FLI1; 1.23 fold enrichment (6-mer frequency, TF over GST control) with ELK1; 1.18 fold enrichment (6-mer frequency, TF over GST control) with GABPA; 1.22 fold enrichment (6-mer frequency, TF over GST control) with ERG; 1.18 fold enrichment (6-mer frequency, TF over GST control) with ELF1; 1.19 fold enrichment (6-mer frequency, TF over GST control) in the assay with EHF. The binding signal with SPI1 is 1.29 fold enrichment (6-mer frequency, TF over GST control); with SPIB it was 1.17 fold enrichment (6-mer frequency, TF over GST control); with ELK3, 1.22 fold enrichment (6-mer frequency, TF over GST control).

Source of the values: PMC7862700, “An all-to-all approach to the identification of sequence-specific readers for epigenetic DNA modifications on cytosine”.
